A number with no mark means an inactive call.

Here are results for 40 targets from the supplement of paper PMC11001985.

Chain of UniProt P05556 (P05556 whole entry): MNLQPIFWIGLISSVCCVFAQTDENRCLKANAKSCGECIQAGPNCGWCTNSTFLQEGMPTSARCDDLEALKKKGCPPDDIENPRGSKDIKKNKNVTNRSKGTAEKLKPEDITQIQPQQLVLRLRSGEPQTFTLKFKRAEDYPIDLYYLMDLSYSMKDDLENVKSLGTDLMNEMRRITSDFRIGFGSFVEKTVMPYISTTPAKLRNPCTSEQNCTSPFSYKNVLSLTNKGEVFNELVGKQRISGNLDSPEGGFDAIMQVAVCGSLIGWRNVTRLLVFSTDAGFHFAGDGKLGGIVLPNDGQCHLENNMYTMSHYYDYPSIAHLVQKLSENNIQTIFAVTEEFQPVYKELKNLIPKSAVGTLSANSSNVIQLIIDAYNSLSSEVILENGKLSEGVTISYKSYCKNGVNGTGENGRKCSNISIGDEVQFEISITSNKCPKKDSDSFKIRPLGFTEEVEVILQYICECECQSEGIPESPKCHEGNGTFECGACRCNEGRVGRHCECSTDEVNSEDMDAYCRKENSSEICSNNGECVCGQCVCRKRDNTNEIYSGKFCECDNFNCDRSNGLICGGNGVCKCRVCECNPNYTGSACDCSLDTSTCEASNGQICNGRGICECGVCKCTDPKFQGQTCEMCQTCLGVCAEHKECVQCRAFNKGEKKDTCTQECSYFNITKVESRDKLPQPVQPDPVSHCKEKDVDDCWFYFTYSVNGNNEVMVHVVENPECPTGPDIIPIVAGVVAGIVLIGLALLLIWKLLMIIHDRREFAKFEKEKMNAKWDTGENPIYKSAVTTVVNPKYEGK
Chain of UniProt P17844 (P17844 whole entry): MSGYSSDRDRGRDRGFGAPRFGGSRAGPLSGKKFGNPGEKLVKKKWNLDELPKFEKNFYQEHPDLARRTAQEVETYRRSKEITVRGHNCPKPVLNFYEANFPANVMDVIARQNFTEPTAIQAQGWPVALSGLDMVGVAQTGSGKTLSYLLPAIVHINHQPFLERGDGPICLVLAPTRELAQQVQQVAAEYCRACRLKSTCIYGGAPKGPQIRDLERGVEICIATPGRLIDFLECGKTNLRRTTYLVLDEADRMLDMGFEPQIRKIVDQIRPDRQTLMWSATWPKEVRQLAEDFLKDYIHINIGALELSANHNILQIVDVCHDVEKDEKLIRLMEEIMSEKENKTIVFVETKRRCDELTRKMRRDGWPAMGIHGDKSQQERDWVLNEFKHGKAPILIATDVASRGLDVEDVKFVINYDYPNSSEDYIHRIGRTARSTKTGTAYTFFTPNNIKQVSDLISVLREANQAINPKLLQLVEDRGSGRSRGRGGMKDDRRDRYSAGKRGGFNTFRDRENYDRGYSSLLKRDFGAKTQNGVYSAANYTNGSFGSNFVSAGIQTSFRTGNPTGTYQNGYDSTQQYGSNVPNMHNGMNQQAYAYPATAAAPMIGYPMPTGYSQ
Chain of UniProt P11021 (P11021 whole entry): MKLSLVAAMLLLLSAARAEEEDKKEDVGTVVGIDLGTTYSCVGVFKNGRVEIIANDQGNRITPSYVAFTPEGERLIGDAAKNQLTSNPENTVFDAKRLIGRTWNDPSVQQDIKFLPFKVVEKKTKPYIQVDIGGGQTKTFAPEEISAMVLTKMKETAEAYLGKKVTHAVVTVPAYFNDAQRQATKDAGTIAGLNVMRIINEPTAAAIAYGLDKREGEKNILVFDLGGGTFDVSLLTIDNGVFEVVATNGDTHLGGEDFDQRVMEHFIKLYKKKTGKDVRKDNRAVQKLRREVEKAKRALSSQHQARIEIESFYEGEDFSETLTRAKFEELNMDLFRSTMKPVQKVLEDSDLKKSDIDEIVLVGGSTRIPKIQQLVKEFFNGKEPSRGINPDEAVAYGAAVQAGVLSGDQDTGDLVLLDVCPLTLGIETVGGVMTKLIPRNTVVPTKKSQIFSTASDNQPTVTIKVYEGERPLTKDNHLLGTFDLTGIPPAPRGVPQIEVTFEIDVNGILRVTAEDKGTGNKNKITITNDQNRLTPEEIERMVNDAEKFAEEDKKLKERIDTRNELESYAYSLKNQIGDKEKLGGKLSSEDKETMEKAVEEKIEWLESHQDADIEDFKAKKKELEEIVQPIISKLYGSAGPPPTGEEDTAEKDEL
Chain of UniProt O15031 (O15031 whole entry): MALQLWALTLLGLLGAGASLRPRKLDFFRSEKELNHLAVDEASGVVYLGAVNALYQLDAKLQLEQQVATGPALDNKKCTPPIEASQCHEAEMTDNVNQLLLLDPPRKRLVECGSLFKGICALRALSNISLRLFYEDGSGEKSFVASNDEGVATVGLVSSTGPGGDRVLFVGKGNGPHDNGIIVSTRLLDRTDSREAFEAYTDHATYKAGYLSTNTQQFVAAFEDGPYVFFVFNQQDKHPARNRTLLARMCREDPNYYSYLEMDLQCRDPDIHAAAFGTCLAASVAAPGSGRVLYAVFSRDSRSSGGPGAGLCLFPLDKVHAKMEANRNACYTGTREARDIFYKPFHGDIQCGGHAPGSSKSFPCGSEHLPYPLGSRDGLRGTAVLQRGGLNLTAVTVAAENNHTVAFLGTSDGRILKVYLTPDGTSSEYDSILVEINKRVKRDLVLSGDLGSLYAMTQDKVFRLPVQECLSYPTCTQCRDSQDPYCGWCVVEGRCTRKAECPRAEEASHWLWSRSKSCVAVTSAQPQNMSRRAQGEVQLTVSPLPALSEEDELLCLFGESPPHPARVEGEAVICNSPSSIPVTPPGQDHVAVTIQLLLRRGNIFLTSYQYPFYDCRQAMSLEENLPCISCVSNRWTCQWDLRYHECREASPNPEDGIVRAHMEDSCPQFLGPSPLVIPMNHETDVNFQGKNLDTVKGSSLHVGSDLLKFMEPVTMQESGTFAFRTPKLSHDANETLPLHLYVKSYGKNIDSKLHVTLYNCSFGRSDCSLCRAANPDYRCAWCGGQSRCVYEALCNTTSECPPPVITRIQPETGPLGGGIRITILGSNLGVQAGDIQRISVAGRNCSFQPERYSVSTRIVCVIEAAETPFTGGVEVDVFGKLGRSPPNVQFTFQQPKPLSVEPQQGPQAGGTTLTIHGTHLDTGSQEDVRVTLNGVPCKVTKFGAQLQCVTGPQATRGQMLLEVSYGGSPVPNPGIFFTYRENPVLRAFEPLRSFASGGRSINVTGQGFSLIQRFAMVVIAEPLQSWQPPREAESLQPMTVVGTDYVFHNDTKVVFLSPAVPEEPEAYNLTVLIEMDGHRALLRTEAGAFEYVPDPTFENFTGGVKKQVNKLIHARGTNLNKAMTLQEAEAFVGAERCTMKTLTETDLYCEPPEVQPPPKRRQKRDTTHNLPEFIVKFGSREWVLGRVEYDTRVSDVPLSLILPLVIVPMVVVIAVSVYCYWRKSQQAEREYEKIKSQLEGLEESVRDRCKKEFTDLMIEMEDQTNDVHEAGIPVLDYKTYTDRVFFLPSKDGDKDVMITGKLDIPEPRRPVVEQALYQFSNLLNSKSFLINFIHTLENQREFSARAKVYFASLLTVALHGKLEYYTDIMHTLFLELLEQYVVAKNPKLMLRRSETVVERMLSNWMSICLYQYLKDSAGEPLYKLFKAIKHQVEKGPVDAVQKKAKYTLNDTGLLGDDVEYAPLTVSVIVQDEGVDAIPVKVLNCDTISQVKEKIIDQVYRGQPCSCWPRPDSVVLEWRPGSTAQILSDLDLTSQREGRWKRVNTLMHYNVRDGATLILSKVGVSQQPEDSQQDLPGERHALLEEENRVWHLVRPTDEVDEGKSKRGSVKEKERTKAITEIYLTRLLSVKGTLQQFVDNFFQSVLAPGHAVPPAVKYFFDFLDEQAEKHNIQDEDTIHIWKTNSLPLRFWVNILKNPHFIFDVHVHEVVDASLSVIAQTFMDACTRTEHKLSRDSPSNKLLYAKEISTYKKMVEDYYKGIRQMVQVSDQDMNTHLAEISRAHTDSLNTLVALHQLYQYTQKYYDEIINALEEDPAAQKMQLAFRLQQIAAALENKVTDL
Chain of UniProt O43707 (O43707 whole entry): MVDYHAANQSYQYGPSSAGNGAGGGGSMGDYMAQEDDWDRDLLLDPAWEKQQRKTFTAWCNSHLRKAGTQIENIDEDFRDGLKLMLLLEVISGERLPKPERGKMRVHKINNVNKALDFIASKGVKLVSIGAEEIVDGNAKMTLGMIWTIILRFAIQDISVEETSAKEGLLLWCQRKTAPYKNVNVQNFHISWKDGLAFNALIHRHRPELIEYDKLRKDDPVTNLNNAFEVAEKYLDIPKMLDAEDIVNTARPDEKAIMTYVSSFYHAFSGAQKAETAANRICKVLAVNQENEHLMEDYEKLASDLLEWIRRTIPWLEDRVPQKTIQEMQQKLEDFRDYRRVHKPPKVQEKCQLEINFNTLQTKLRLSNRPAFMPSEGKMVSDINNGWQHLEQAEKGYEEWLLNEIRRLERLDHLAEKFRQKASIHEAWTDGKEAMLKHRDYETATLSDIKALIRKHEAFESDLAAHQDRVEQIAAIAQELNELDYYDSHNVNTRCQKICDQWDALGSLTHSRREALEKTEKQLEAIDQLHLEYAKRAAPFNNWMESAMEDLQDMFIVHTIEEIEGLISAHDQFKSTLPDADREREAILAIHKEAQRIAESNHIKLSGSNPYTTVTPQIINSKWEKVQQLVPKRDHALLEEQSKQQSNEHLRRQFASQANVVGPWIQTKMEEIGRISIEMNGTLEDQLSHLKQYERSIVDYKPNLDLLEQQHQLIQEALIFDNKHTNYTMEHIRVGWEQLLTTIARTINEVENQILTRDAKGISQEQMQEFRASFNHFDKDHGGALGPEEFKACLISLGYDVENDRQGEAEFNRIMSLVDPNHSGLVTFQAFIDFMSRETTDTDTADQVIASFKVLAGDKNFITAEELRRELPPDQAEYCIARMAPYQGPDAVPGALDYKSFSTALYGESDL
Chain of UniProt P52803 (P52803 whole entry): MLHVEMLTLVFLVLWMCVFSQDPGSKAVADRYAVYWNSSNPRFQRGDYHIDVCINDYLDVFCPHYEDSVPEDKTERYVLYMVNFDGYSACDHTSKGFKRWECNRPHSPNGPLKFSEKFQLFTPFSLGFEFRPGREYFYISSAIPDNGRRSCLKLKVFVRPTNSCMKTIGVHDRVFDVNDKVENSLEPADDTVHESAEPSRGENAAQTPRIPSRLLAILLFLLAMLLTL

Compound in the experiment: C#CCNC(=O)CCSSCCC(=O)NCCc1ccc(C=O)c(C=O)c1
The experiment is described as follows: lysine labeling ratio R10:1 (500 µM / 50 µM probe), SILAC-ABPP in living cells; higher = lower intrinsic lysine reactivity toward the probe, active = 2 or less. Conditions: HeLa; probe concentrations 500 vs 50 µM. As to the method: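 Living HeLa cells (SILAC light/heavy) in PBS at room temperature were labeled with 50 µM versus 500 µM of the lysine-reactive, reductant-cleavable probe OPA-S-S-alkyne (SILAC labeling time not stated). Probe-modified peptides were CuAAC-biotinylated, captured on neutravidin and eluted with DTT/IAA, then quantified by LC-MS/MS. R = median peptide ratio per lysine (500/50 µM), combined over 3 forward and 3 reverse SILAC replicates. Ratios are capped at 20; R < 2 = hyper-reactive.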
Regarding “RPL34 (lysine site: K85) (UniProt P49207)”, the “lysine labeling ratio R10:1” value is 1.67 (active).
For the target “CD109 (lysine site: K1022) (UniProt Q6YHK3)”, the “lysine labeling ratio R10:1” value was 0.98 (active).
As to “PLXNB2 (lysine site: K322) (UniProt O15031)”, the “lysine labeling ratio R10:1” value was 0.663 (active).
As to “CD55 (lysine site: K160) (UniProt P08174)”, the “lysine labeling ratio R10:1” value is 1.09 (active).
In the case of “IGF2R (lysine site: K1104) (UniProt P11717)” it was 3.26; in that of “ITGB1 (lysine site: K238) (UniProt P05556)”, 1.34 (active).
Turning to “TFPI (lysine site: K64) (UniProt P10646)”, the “lysine labeling ratio R10:1” value is 1.41 (active).
Turning to “SUB1 (lysine site: K68) (UniProt P53999)”, the “lysine labeling ratio R10:1” value is 8.07.
With “RPS3 (lysine site: K62) (UniProt P23396)”, the “lysine labeling ratio R10:1” value is 3.22.
In the case of UniProt P16144 (lysine site: K662) it was 1.57 (active); in that of “EGFR (lysine site: K500) (UniProt P00533)”, 12.8; in that of “CORO1C (lysine site: K329) (UniProt Q9ULV4)”, 1.19 (active).
Take “MYH9 (lysine site: K760) (UniProt P35579)”: the “lysine labeling ratio R10:1” value was 3.31.
With UniProt P61160 (lysine site: K253), the “lysine labeling ratio R10:1” value was 3.35.
As to “ITGAV (lysine site: K149) (UniProt P06756)”, the “lysine labeling ratio R10:1” value was 4.46.
With “FN1 (lysine site: K2354) (UniProt P02751)”, the “lysine labeling ratio R10:1” value was 6.78.
Turning to “PLOD3 (lysine site: K89) (UniProt O60568)”, the “lysine labeling ratio R10:1” value was 5.28.
Regarding “PRDX6 (lysine site: K63) (UniProt P30041)”, the “lysine labeling ratio R10:1” value is 2.85.
As to UniProt Q13620 (lysine site: K903), the “lysine labeling ratio R10:1” value was 3.24.
As for “TFRC (lysine site: K205) (UniProt P02786)”, the “lysine labeling ratio R10:1” value was 2.81.
Turning to “LAMC1 (lysine site: K1191) (UniProt P11047)”, the “lysine labeling ratio R10:1” value was 2.51.
Next, “EEF1G (lysine site: K132) (UniProt P26641)”: 1.81 (active); “ACTN4 (lysine site: K632) (UniProt O43707)”: 4.35.
Regarding “NUCB2 (lysine site: K171) (UniProt P80303)”, the “lysine labeling ratio R10:1” value is 2.34.
Take “ITGB1 (lysine site: K107) (UniProt P05556)”: the “lysine labeling ratio R10:1” value was 1.41 (active).
Consider “HSPA5 (lysine site: K523) (UniProt P11021)”, for which the “lysine labeling ratio R10:1” value is 3.39.
With “DDX5 (lysine site: K80) (UniProt P17844)”, the “lysine labeling ratio R10:1” value was 3.64.
Regarding “NEGR1 (lysine site: K98) (UniProt Q7Z3B1)”, the “lysine labeling ratio R10:1” value is 5.29.
On to “CSPG4 (lysine site: K1711) (UniProt Q6UVK1)”, for which the “lysine labeling ratio R10:1” value was 0.655 (active).
“LDLR (lysine site: K596) (UniProt P01130)”: the “lysine labeling ratio R10:1” value is 1.28 (active).
As to “SPTAN1 (lysine site: K2404) (UniProt Q13813)”, the “lysine labeling ratio R10:1” value was 1.94 (active).
For “ANPEP (lysine site: K836) (UniProt P15144)”, the “lysine labeling ratio R10:1” value was 0.79 (active).
In the case of “FRAS1 (lysine site: K3209) (UniProt Q86XX4)”, the “lysine labeling ratio R10:1” value is 2.67.
On to “FAT4 (lysine site: K2221) (UniProt Q6V0I7)”, for which the “lysine labeling ratio R10:1” value is 4.75.
Next, “TUBA1A (lysine site: K338) (UniProt Q71U36)”: 2 (active).
For the target “DDX5 (lysine site: K264) (UniProt P17844)”, the “lysine labeling ratio R10:1” value was 7.01.
Regarding “TLN1 (lysine site: K1171) (UniProt Q9Y490)”, the “lysine labeling ratio R10:1” value was 1.76 (active).
On to “CCT2 (lysine site: K82) (UniProt P78371)”, for which the “lysine labeling ratio R10:1” value is 2.91.
For the target UniProt P52803 (lysine site: K166), the “lysine labeling ratio R10:1” value was 0.58 (active).
“LAMB1 (lysine site: K1492) (UniProt P07942)”: the “lysine labeling ratio R10:1” value was 4.06.
